Most compounds without a hit are left out; they make up all but 15% or so of the library.
RORg inh = qHTS for inhibitors of ROR gamma transcriptional activity; Nuclear receptor ROR-gamma (Mus musculus), P51450; Drosophila S2 Gal4-RORgamma UAS-luciferase reporter, 20 h; Potency, µM (top dose mostly 53.6 µM), for inactives: at the top dose activity change, negative = inhibition, usual class: inhibitors; 310,000 tested, 5.4% active; AID 2551, 2010; note: nearly all actives have a fitted effect of over 60% in size
Target sequence (P51450 whole entry, looked up, the tested form may be a part): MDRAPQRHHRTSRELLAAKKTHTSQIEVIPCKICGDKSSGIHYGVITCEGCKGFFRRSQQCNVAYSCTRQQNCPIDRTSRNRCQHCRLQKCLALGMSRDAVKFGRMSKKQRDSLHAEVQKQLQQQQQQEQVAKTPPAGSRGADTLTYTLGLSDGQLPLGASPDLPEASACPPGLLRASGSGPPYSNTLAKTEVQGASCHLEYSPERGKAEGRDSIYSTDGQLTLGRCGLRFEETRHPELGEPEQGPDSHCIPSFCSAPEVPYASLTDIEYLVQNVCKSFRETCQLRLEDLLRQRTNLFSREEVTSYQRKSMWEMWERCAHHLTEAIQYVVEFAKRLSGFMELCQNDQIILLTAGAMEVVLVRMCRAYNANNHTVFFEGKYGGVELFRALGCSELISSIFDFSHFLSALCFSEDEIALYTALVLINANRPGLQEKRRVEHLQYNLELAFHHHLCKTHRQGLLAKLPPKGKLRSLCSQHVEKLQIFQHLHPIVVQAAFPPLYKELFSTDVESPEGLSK
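Luciferase reporter read in Schneider cells carrying Gal4-RORγ (mouse) and UAS-Photinus luciferase; cells given compound 1 h before 700 uM copper sulfate induction, then incubated 20 h at ambient temperature.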
DT40 TDP1 no CPT = qHTS for Inhibitors of human tyrosyl-DNA phosphodiesterase 1 (TDP1): qHTS in cells in absence of CPT; Potency, µM (series often up to 46.2 µM), without a hit: at the top dose activity change, negative = growth inhibition, most hits filed as inhibitors; AID 686978, 2013; DT40 Tdp1-/- hTDP1 cells, no CPT, ATP luminescence, 48 h; 420,000 tested, 15% active; note: nearly all actives have a fitted effect of over 55% in size
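DT40 Tdp1-/-;hTDP1 cells, no CPT (DMSO vehicle only), 400 cells/well; compounds pin-transferred; ≥48 hr, 37 °C; CellTiter-Glo 30 min RT dark, luminescence read.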
Gal4-VP16 FLuc = VP16 counterscreen qHTS for inhibitors of ROR gamma transcriptional activity; Drosophila S2 Gal4-VP16 UAS-luciferase, luminescence, 20 h; Potency, µM (series often up to 53.6 µM), without a hit: at the top dose activity, negative = inhibition, hits mostly inhibitors; 310,000 tested, 3.5% active; AID 2546, 2010;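 note: Gal4-VP16 expression switched on by copper sulfate through the metallothionein promoter; nearly all actives have a fitted effect of over 50% in size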
ELG1 repair inh = qHTS screen for small molecules that inhibit ELG1-dependent DNA repair in human embryonic kidney (HEK293T) cells expressing luciferase-tagged ELG1; HEK293T ELG1-luciferase reporter, luminescence, 16 h; DNA damage induced by 5-fluorouridine; Potency, µM (doses to about 46.1 µM), inactives show at the top dose activity change, negative = inhibition, actives largely listed as inhibitors; 330,000 tested, 2.3% active; AID 504467, 2011; note: nearly all actives have a fitted effect of over 55% in size
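Reporter activity after DNA damage by 5-fluorouridine is monitored. Compound-treated cells incubate 16 hr at 37 °C, then ONE-Glo is added for 30 min before luminescence reading.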
ALOX12 inh = Primary qHTS assay for inhibitors of human arachidonate 12S-lipoxygenase (ALOX12): Round 2; Polyunsaturated fatty acid lipoxygenase ALOX12 (Homo sapiens), P18054; purified 12hLO, xylenol orange hydroperoxide absorbance; Potency, µM (series often up to 108 µM), without a hit: at the top dose activity change, negative = inhibition, hits mostly inhibitors; 580,000 tested, 1.1% active
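Purified human 12hLO (150 nM final) in 25 mM Hepes, 0.01% Triton X-100, pH 7.0 was preincubated 15 min at room temperature with compound. Then 40 uM arachidonic acid was added, 30 min. Hydroperoxide was read by Fe-XO absorbance ratio 573/405 nm.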
TDP1 cell CPT = qHTS for Inhibitors of human tyrosyl-DNA phosphodiesterase 1 (TDP1): qHTS in cells in presence of CPT. AID 686979, 2013. Potency, µM (top dose mostly 46.2 µM), for the others: top-dose activity change, negative = growth inhibition, most hits filed as inhibitors. 420,000 tested, 12% active. chicken DT40 Tdp1-/-;hTDP1 cells + 20 nM CPT, ATP luminescence, 48 h; note: nearly all actives have a fitted effect of over 55% in size
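Chicken DT40 Tdp1-/- cells stably complemented with human TDP1 were seeded at 400 cells/well in medium containing 20 nM camptothecin, exposed to pin-transferred compounds, and grown at 37 °C for at least 48 hr. Viability was read as ATP luminescence.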
Active calls of the source: *; u = inconclusive; x = no result given; [ ] = another dose, or the depositor's remark. Calls come from the whole dose curve; as a rule, active = well fitted curve in the direction sought with a large enough effect; inconclusive = small, poorly fitted or top-dose-only effect, or another doubt; inactive = no such curve, though single readings can be large; an effect the other way counts as inactive or inconclusive. % is set by controls: 0 for no effect and ±100 for the full control effect; potency is the fitted concentration of half-maximal effect.

SMILES	RORg inh	DT40 TDP1 no CPT	Gal4-VP16 FLuc	ELG1 repair inh	ALOX12 inh	TDP1 cell CPT
O=C(Nc1ccc(Cl)c(Cl)c1)OCCNC(=O)c1cccc(Cl)c1	-5%	12µM*	-17%	-7%	u	6.5µM*
Cc1ccccc1CN1CCc2nc(Nc3ccc4c(c3)OCCO4)ncc2C1	x	21µM*	x	x	-24%	23µM*
NC(=NC(=O)c1ccccc1)N1CCN(C(c2ccccc2)c2ccccc2)CC1	16%	u	-6%	u	0%	21µM*
COc1ccc(OC)c(S(=O)(=O)NCCc2ccccc2)c1	39%	-16%	12%	u	10%[57.4 µM]	u
CCCCC1CCC(C(=O)Oc2ccc(C=O)c(O)c2)CC1 (configuration not stated)	x	x	x	x	-60%	x
COc1cc(/C=C(\C#N)c2ccccn2)ccc1OCc1ccccc1Cl	u	u	-5%	u	-21%	15µM*
O=[N+]([O-])c1ccc(Cl)c(CN2CCC(O)CC2)c1	-18%	-12%	-6%	3%	-12%	-21%
Cc1ccccc1C1NC(c2ccccc2C)C([N+](=O)[O-])C(C)(C)C1[N+](=O)[O-] (configuration not stated)	-5%	-17%	-2%	u	119%	-3%
CN(C)c1ccc(C=Nc2cccc(C(=O)c3ccccc3)c2)cc1	x	x	x	x	-13%	x
CN(C1=NS(=O)(=O)c2ccccc21)c1ccc(OC(=O)c2ccccc2F)cc1	x	u	x	x	-8%	-23%
O=C(NCc1ccc(F)cc1)c1ccc(CSc2nc3ccncc3n2Cc2ccc(F)cc2)cc1	x	-97%	x	x	-6%	23µM*
C[C@@H]1CN([C@@H](C)CO)S(=O)(=O)c2ccc(/C=C/c3ccccc3)cc2O[C@@H]1CN(C)Cc1ccc(C(=O)O)cc1	x	21µM*	x	x	1%	16µM*
CCOc1ccc(OCC)c(NC(=O)C2CCCN(S(=O)(=O)c3ccc(C)cc3)C2)c1 (configuration not stated)	45%	16µM*	-9%	u	u	26µM*
Cc1cccc(Oc2ccc3c(c2)Oc2ccccc2NC3=O)c1	x	u	x	x	u	16µM*
CCOC(=O)C1CCN(S(=O)(=O)c2c(Cl)ccc3nonc23)CC1	2.2µM*	x	2.8µM*	u	397%	x
COCCN1C(=O)c2cccn2CC1CNC(=O)c1cccc(OC)c1 (configuration not stated)	x	x	x	x	37%	x
O=[N+]([O-])c1ccc2[nH]c(=S)[nH]c2c1	x	-17%	x	x	u	2%
[O-][n+]1c2cc(C(F)(F)F)ccc2c2n1CCN=C2c1ccc(Cl)cc1	x	u	x	23%	-2%	-18%
COc1ccc(C2(C(=O)N[C@@H]3CN(c4ncccn4)C[C@H]3CN(C)C)CC2)cc1	x	x	x	x	94%	x
Cc1c(C#N)c(NC(=O)CCl)n(Cc2ccc(F)cc2)c1C	-43%	5.8µM*	u	u	-13%	5.2µM*
Cc1cc(NC(=O)CSc2nnc(-c3ccccc3)c(-c3ccccc3)n2)no1	-11%	5.2µM*	16%	u	51%	3.7µM*
C=CC(=O)NC(NC(=O)C=C)c1ccc(Cl)cc1	x	x	x	x	6%	x
CCOc1ccccc1CN1CCCCCCNC(=O)[C@@H]2CCC[C@@H]21	x	x	x	x	290%	x
CC(c1ccon1)N(C)Cc1cn(C)nc1-c1cccc(Cl)c1 (configuration not stated)	-1%	16µM*	5%	-3%	-8%	u
CCCCN1C2=C(C(=O)CCC2)C(c2ccc(Cl)c(Cl)c2)C2=C1c1ccccc1C2=O (configuration not stated)	-10%	u	11%	0%	-11%	16µM*

Compound activity: PubChem, National Center for Advancing Translational Sciences (NCATS)
